Data reported in PubChem BioAssay AID1159580 (chemical genetic matrix, 2015).
About 2,000 (36%) of roughly 5,500 compounds were called active. Roughly 18% stayed inconclusive and do not appear here. No stated cut-off is given here; in the data, active means normalized growth mostly below about 0.91 (no sharp cut-off); inconclusive means no clear call, values can overlap the other calls; inactive means mostly above about 0.92. The list shows a part of the results.

Test: chemical genetic growth profiling, strain panel (AID 1159580);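 further: tested at 20 µM; growth read once vehicle control cultures reached saturation at 30 °C; 1 = growth at the plate median or of vehicle wells; lower values mean less growth of the strain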
Settings: growth OD

Measured: normalized growth

COc1c(O)cccc1O
inactive: S. cerevisiae deletion strains, locus YJL187C, strain SWE1, active compounds read low 1.02 | S. cerevisiae deletion strains, locus YJR043C, strain POL32, active compounds read low 1.03 | S. cerevisiae deletion strains, locus YJR066W, strain TOR1, active compounds read low 0.977 | S. cerevisiae deletion strains, locus YJR075W, strain HOC1, active compounds read low 1.02 | S. cerevisiae deletion strains, locus YKL009W, strain mrt4, active compounds read low 1.05 | S. cerevisiae deletion strains, locus YKL068W, active compounds read low 0.99 | S. cerevisiae deletion strains, locus YKL085W, strain MDH1 (second series), active compounds read low 1.01 | S. cerevisiae deletion strains, locus YKL085W, strain MDH1, active compounds read low 1.01 | S. cerevisiae deletion strains, locus YKL160W, strain elf1, active compounds read low 1.01 | S. cerevisiae deletion strains, locus YKR001C, strain vps1, active compounds read low 1.08 | S. cerevisiae deletion strains, locus YKR026C, strain gcn3, active compounds read low 1.02 | S. cerevisiae deletion strains, locus YKR091W, strain srl3, active compounds read low 1.02 | S. cerevisiae deletion strains, locus YLL001W, strain dnm1, active compounds read low 1.03 | S. cerevisiae deletion strains, locus YLL026W, active compounds read low 1.02 | S. cerevisiae deletion strains, locus YLL041C, strain sdh2, active compounds read low 1.02 | S. cerevisiae deletion strains, locus YLR027C, strain aat2, active compounds read low 1.01 | S. cerevisiae deletion strains, locus YLR039C, strain RIC1, active compounds read low 1.11 | S. cerevisiae deletion strains, locus YLR058C, strain SHM2, active compounds read low 1.03 | S. cerevisiae deletion strains, locus YLR102C, strain apc9, active compounds read low 1 | S. cerevisiae deletion strains, locus YLR113W, strain HOG1, active compounds read low 1.04 | S. cerevisiae deletion strains, locus YLR221C, strain rsa3, active compounds read low 1.03 | S. cerevisiae deletion strains, locus YLR258W, strain gsy2, active compounds read low 1.02 | S. cerevisiae deletion strains, locus YLR262C, strain YPT6 (second series), active compounds read low 1.03 | S. cerevisiae deletion strains, locus YLR268W, strain sec22, active compounds read low 1.05 | S. cerevisiae deletion strains, locus YLR320W, strain mms22, active compounds read low 1.04 | S. cerevisiae deletion strains, locus YLR330W, strain CHS5, active compounds read low 1.01 | S. cerevisiae deletion strains, locus YLR342W, strain FKS1, active compounds read low 1.03 | S. cerevisiae deletion strains, locus YLR357W, strain rsc2, active compounds read low 1.03 | S. cerevisiae deletion strains, locus YLR370C, strain arc18, active compounds read low 1.02 | S. cerevisiae deletion strains, locus YLR371W, strain rom2, active compounds read low 1.03 | S. cerevisiae deletion strains, locus YLR384C, strain iki3, active compounds read low 1.01 | S. cerevisiae deletion strains, locus YLR418C, strain cdc73, active compounds read low 1.1 | S. cerevisiae deletion strains, locus YML016C, strain PPZ1, active compounds read low 1.01 | S. cerevisiae deletion strains, locus YML032C, strain rad52, active compounds read low 1.01 | S. cerevisiae deletion strains, locus YML120C, strain ndi1, active compounds read low 1.01 | S. cerevisiae deletion strains, locus YML124C, strain tub3, active compounds read low 1 | S. cerevisiae deletion strains, locus YMR058W, strain fet3, active compounds read low 1.03 | S. cerevisiae deletion strains, locus YMR078C, strain ctf18, active compounds read low 1.02 | S. cerevisiae deletion strains, locus YMR125W, strain sto1, active compounds read low 1.01 | S. cerevisiae deletion strains, locus YMR129W, active compounds read low 1.02 | S. cerevisiae deletion strains, locus YMR205C, strain PFK2, active compounds read low 1.03 | S. cerevisiae deletion strains, locus YMR223W, strain ubp8, active compounds read low 1.03 | S. cerevisiae deletion strains, locus YMR231W, strain pep5, active compounds read low 1 | S. cerevisiae deletion strains, locus YMR307W, strain GAS1, active compounds read low 1.13 | S. cerevisiae deletion strains, locus YNL067W, strain RPL9B, active compounds read low 0.97 | S. cerevisiae deletion strains, locus YNL071W, strain lat1, active compounds read low 1.03 | S. cerevisiae deletion strains, locus YNL153C, strain GIM3, active compounds read low 1.02 | S. cerevisiae deletion strains, locus YNL183C, strain NPR1, active compounds read low 0.984 | S. cerevisiae deletion strains, locus YNL209W, strain ssb2, active compounds read low 1.01 | S. cerevisiae deletion strains, locus YNL233W, strain BNI4, active compounds read low 1.03 | S. cerevisiae deletion strains, locus YNL248C, strain rpa49, active compounds read low 1.04 | S. cerevisiae deletion strains, locus YNL250W, strain rad50, active compounds read low 1.05 | S. cerevisiae deletion strains, locus YNL271C, strain bni1, active compounds read low 1.02 | S. cerevisiae deletion strains, locus YNL298W, strain CLA4, active compounds read low 1.03 | S. cerevisiae deletion strains, locus YNL307C, strain MCK1, active compounds read low 1.01 | S. cerevisiae deletion strains, locus YNL322C, strain KRE1 (second series), active compounds read low 1.02 | S. cerevisiae deletion strains, locus YNL322C, strain KRE1, active compounds read low 0.99 | S. cerevisiae deletion strains, locus YNR049C, strain mso1, active compounds read low 1.02 | S. cerevisiae deletion strains, locus YNR052C, strain pop2, active compounds read low 1.04 | S. cerevisiae deletion strains, locus YOL012C, strain htz1 0.853 | S. cerevisiae deletion strains, locus YOL147C, strain pex11, active compounds read low 0.999 | S. cerevisiae deletion strains, locus YOR001W, strain rrp6, active compounds read low 1.02 | S. cerevisiae deletion strains, locus YOR061W, strain CKA2, active compounds read low 1.01 | S. cerevisiae deletion strains, locus YOR069W, strain VPS5, active compounds read low 0.996 | S. cerevisiae deletion strains, locus YOR070C, strain gyp1, active compounds read low 1.01 | S. cerevisiae deletion strains, locus YOR080W, strain dia2, active compounds read low 1.03 | S. cerevisiae deletion strains, locus YOR083W, strain WHI5, active compounds read low 1.03 | S. cerevisiae deletion strains, locus YOR106W, strain vam3, active compounds read low 1.06 | S. cerevisiae deletion strains, locus YOR136W, strain idh2, active compounds read low 1.02 | S. cerevisiae deletion strains, locus YOR144C, strain elg1, active compounds read low 1.01 | S. cerevisiae deletion strains, locus YOR184W, strain ser1, active compounds read low 1.06 | S. cerevisiae deletion strains, locus YOR231W, strain MKK1, active compounds read low 1.03 | S. cerevisiae deletion strains, locus YOR265W, strain rbl2, active compounds read low 1.01 | S. cerevisiae deletion strains, locus YOR270C, strain vph1, active compounds read low 1.13 | S. cerevisiae deletion strains, locus YOR290C, strain snf2, active compounds read low 1.03 | S. cerevisiae deletion strains, locus YOR316C, strain cot1, active compounds read low 1 | S. cerevisiae deletion strains, locus YPL051W, strain arl3, active compounds read low 0.998 | S. cerevisiae deletion strains, locus YPL078C, strain atp4, active compounds read low 1.03 | S. cerevisiae deletion strains, locus YPL106C, strain sse1, active compounds read low 1.04 | S. cerevisiae deletion strains, locus YPL240C, strain hsp82, active compounds read low 1.02 | S. cerevisiae deletion strains, locus YPL256C, strain CLN2, active compounds read low 1.01 | S. cerevisiae deletion strains, locus YPR119W, strain clb2, active compounds read low 1.01 | S. cerevisiae deletion strains, locus YPR141C, strain kar3, active compounds read low 1.01 | S. cerevisiae deletion strains, locus YPR163C, strain tif3, active compounds read low 1.03 | S. cerevisiae deletion strains, locus YPR167C, strain met16, active compounds read low 1.04 | S. cerevisiae deletion strains, strain wtn01, active compounds read low 1.04 | S. cerevisiae strains, strain wild type, active compounds read low 1
